# About 830 (0.38%) of roughly 220,000 compounds were called active. Only a sample is shown. Results with a measured potency or affinity are listed apart. Unmarked numbers belong to inactive results.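 Rule for the calls: active = compound inhibiting the enzyme by more than half at any dose during confirmatory dose-response retesting; inconclusive = strong single-dose inhibitors picked by rank but not retested; inactive = the rest.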
# Target: Leucine aminopeptidase (Plasmodium falciparum (isolate 3D7)) (UniProt Q8IL11)
# Assay: P. falciparum M17LAP inhibitors, primary screen, biochemical, fluorogenic H-Leu-NHMec substrate, 1536-well (AID 1619);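 note: plate controls were full reaction with DMSO carrier for no effect and no enzyme background for full effect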
# Conditions: recombinant M17LAP, H-Leu-NHMec fluorogenic kinetic assay; at 30 µM; stronger effect = higher value
# Leucine aminopeptidase (Plasmodium falciparum (isolate 3D7)), sequence (Q8IL11 whole entry, looked up): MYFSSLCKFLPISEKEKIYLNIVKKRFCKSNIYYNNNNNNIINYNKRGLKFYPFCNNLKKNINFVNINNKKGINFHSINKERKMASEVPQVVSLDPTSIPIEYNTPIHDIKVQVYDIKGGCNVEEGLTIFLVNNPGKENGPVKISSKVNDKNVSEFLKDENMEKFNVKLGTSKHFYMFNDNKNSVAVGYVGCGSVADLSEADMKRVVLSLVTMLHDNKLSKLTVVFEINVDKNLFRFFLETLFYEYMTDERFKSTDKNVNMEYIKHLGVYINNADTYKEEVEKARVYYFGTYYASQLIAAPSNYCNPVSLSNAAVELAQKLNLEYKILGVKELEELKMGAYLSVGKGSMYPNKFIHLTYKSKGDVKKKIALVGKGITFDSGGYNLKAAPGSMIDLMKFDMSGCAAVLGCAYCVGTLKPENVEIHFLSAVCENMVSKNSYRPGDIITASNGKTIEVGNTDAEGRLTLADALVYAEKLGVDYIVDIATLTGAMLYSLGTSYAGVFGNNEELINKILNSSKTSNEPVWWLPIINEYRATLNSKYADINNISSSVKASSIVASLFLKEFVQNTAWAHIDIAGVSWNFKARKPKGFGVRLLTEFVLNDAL
row,Structure (SMILES),inhibition
1,Cc1ccc(NC(=O)C(C)[n+]2ccccc2)cc1[N+](=O)[O-] (centres undefined),-17.4%
2,CCOC(=O)c1nn(-c2ccc(Br)cc2)cc1C(=O)c1cccc2ccccc12,2.03%
3,O=C(O)CC12CC3CC(C1)CC(n1ncc(NCc4ccco4)c(Cl)c1=O)(C3)C2,7.19%
4,O=C(O)Cc1ccc(Nc2cnn(C34CC5CC(CC(CC(=O)O)(C5)C3)C4)c(=O)c2Cl)cc1,23.1%
5,O=C(O)CC12CC3CC(C1)CC(n1ncc(NCc4ccccc4Cl)c(Cl)c1=O)(C3)C2,23.6%
6,O=C(O)C12CC3CC(C1)CC(n1ncc(NCc4ccco4)c(Cl)c1=O)(C3)C2,1.68%
7,O=c1c(Cl)c(NCc2ccc(F)cc2Cl)cnn1C12CC3CC(CC(C3)C1)C2,-15.2%
8,O=C(O)CC12CC3CC(C1)CC(n1ncc(NCc4ccccc4)c(Cl)c1=O)(C3)C2,8.41%
9,O=c1c(Cl)c(NCc2ccc(F)cc2)cnn1C12CC3CC(CC(C3)C1)C2,18.3%
10,O=c1c(Cl)c(NCc2ccccc2)cnn1C12CC3CC(CC(C3)C1)C2,-15.7%
11,COc1ccccc1N1CCN(C(=O)COc2ccc(Cl)cc2Br)CC1,1.89%
12,CCOC(=O)C1CCN(C(=O)Nc2ccc(OC(F)(F)F)cc2)CC1,7.03%
13,O=C(c1cc2cccc([N+](=O)[O-])c2oc1=O)N1CCOCC1,14.7%
14,CCOC(=O)c1c(C)[nH]c(C)c1C(=O)COC(=O)/C=C/c1cccc(C(F)(F)F)c1,-1.01%
15,Cc1cc(C)c(OC2(c3ccccc3)OC(=O)c3ccccc32)c(C)c1 (centres undefined),-10.6%
16,Cc1ccccc1/C=N/N=C1/NC(=O)CCS1,23.8%
17,CN1CCC(=NNC(=O)C(=O)Nc2ccc(F)cc2)CC1,13.2%
18,COc1cccc(CNC(=O)CCNS(=O)(=O)c2cccc3nsnc23)c1,-1.94%
19,Cn1cccc1Cc1nnc(SCC(=O)N2CCc3ccccc32)n1CCc1ccccc1,36.6%
20,O=C(N/N=C/c1ccccc1C(=O)O)c1cc(-c2ccc3c4c(cccc24)CC3)n[nH]1,91.8%
21,O=C(N/N=C/c1cccc([N+](=O)[O-])c1)c1cc(-c2ccc3c4c(cccc24)CC3)n[nH]1,-2.54%
22,CC(C)=CC(=O)Nc1ccc(OCc2ccccc2)cc1,2.98%
23,O=C(NCC1CCCO1)/C(=C\c1cccc([N+](=O)[O-])c1)NC(=O)c1ccccc1 (centres undefined),-4.67%
24,O=C(O)Cn1c(=O)cnc2ccccc21,-13.7%

row,Structure (SMILES),inhibition
1,CC(C)C1N=C2c3ccccc3N=C(SCC(=O)NCCc3ccc(S(N)(=O)=O)cc3)N2C1=O (centres undefined),-29.1%
2,CC(C)C1N=C2c3ccccc3N=C(SCC#N)N2C1=O (centres undefined),-5.52%
3,CNC(=O)c1c2c(nc3ccc(Br)cc13)CCCC2,-4.18%
4,Cc1cccc(OCC(=O)Nc2ccc3c4c(cccc24)CC3)c1C,6.88%
5,O=C(CSc1nc2ccccc2c(=O)n1-c1ccc(F)cc1)Nc1ccc2c(c1)CCC2,13.5%
6,Cc1nnc(SCC(=O)Nc2ccc3c4c(cccc24)CC3)n1C,0.6%
7,COc1ccc(-n2c(SCC(=O)Nc3cccc4ccccc34)nc(O)cc2=O)cc1,-2.11%
8,Cc1ccc(-n2c(SCC(=O)Nc3ccc4c5c(cccc35)CC4)nc(O)cc2=O)cc1,26.7%
9,Cc1ccc(-n2c(SCC(=O)Nc3ccc4c5c(cccc35)CC4)nc(O)c(C)c2=O)cc1,39%
10,Cc1ccccc1Cn1nc(C)c(NC(=O)C2c3ccccc3Oc3ccccc32)c1C,-14%
11,CCN(CC)C(=O)c1ccc(-c2nnc(OC)c3ccccc23)cc1,-4.54%
12,COC(=O)c1c(-c2cccs2)csc1NC(=O)c1cccnc1,15.9%
13,CCCn1c(SCC(=O)N2c3ccccc3Sc3ccccc32)nc2ccccc21,-2.24%
14,CC1CCCCN1Cc1c(C#N)c2ccccc2n1C (centres undefined),-2.84%
15,Cc1nnc(SCC2=C(C(=O)O)N3C(=O)C(NC(=O)Cn4nc(C(F)F)cc4C)C3SC2)s1 (centres undefined),47.7%
16,Cc1c(Cl)c(C(F)F)nn1CC(=O)NC1C(=O)N2C(C(=O)O)=C(CSc3nnnn3C)CSC12 (centres undefined),11.3%
17,O=C(Nc1ccc(Oc2cccc3ccccc23)cc1)c1ccco1,-4.51%
18,CCN1C(=O)CC(N2CCN(c3ccc(C(=O)c4ccncc4)cc3)CC2)C1=O (centres undefined),31.2%
19,CC(=O)NC(C(=O)OCC(=O)N(c1ccccc1)c1ccccc1)C(C)C (centres undefined),0.51%
20,Cc1cc(N2CCCC2)ccc1/C=C1/C(=O)N(C)C(=S)N1C,1.26%
21,Cc1cc(N2CCCC2)ccc1/C=C1\NC(=S)N(C)C1=O,-1.37%
22,COc1cc2c(cc1OC)C(C(=O)N1CCCCC1)C(c1ccccc1F)N(C)C2=O (centres undefined),2.89%
23,S=c1cnc2ccccc2[nH]1,6.02%
24,N#CCCn1cc(C(=O)N2CCCCC2)c(-c2cccc([N+](=O)[O-])c2)n1,4.89%

row,Structure (SMILES),inhibition
1,CC1(C)CC(=O)C(C(C2=C(O)CC(C)(C)CC2=O)c2ccc(Cl)c([N+](=O)[O-])c2)C(=O)C1 (centres undefined),7.5%
2,CN(C)/C=N/c1sc2c(c1C#N)CCCC2,0.79%
3,CN(C)/C=N/c1sc2c(c1C#N)CCCCC2,5.07%
4,COc1cc(CNC2CCCC2)cc(Cl)c1OCc1ccccc1F,-3.97%
5,CC(NC(=O)c1ccc(Br)cc1)c1ccccc1 (centres undefined),12.4%
6,Cc1nc(-c2cccc(Cl)c2)n[nH]1,-5.31%
7,CCn1c(-c2cccc(Cl)c2)n[nH]c1=S,6.53%
8,COC(=O)CN1C(=O)C(O)(CC(=O)c2ccc(Cl)cc2)c2ccccc21 (centres undefined),12.1%
9,C/C(=N/NC(=O)CSCc1ccc(Cl)cc1)c1cccc(NC(=O)c2ccccc2)c1,-0.71%
10,CN(C)C(=S)Nc1cccc(-c2n[nH]c(=S)o2)c1,4%
11,O=C(CN1C(=O)c2cccc3cccc1c23)Nc1ccc2c(c1)OCO2,31.3%
12,O=C(CN1C(=O)CSc2ccccc21)Nc1ccc2c(c1)OCCO2,12.7%
13,O=C(CCN1C(=O)c2ccccc2C1=O)Nc1ccc2c(c1)OCCO2,10.7%
14,O=C(CN1C(=O)CCSc2ccccc21)Nc1ccc2c(c1)OCO2,48.6%
15,CC1CC(=O)N(CC(=O)NCc2ccc3c(c2)OCO3)c2ccccc2S1 (centres undefined),24%
16,CC1CC(=O)N(CC(=O)Nc2ccc3c(c2)OCCO3)c2ccccc2S1 (centres undefined),51.7%
17,O=C(CCCNS(=O)(=O)c1cccs1)N1CCc2ccccc2C1,-15.3%
18,COc1ccccc1C(=O)N(NC(=O)Oc1ccccc1)C(C)(C)C,-4.52%
19,COc1cc(/C=N/NC(=O)c2nonc2N)cc(OC)c1OC,12.6%
20,S=C(Nc1ccccc1)N(CCN1CCOCC1)Cc1cccc(Cl)c1,3.82%
21,CCOC(=O)c1[nH]c2ccc(Br)cc2c1NC(=O)CCN1CCCC(C)C1 (centres undefined),19.3%
22,CCC(C)(C)NC(=O)CN(C(=O)c1snc(C(N)=O)c1N)c1ccc(OC)c(OC)c1,-0.26%
23,COC(=O)c1ccc(Cl)c(NC(=O)CN2CCN(C)CC2)c1,-7.62%
24,CCCn1c(SCC(=O)Nc2ccccc2CC)nnc1C(C)C,-2.04%

row,Structure (SMILES),inhibition
1,COC(=O)c1ccc(Cl)c(NC(C)=O)c1,4.44%
2,Cn1cnnc1SCC(=O)Nc1ccc(Br)cc1F,4.31%
3,O=C(CSc1ccccn1)Nc1cccc2ccccc12,6.7%
4,CCc1ccccc1NC(=O)CSc1n[nH]c(C)c1[N+](=O)[O-],-11.3%
5,O=C(CSCC(=O)Nc1cccc2ccccc12)Nc1cccc2ccccc12,-9.94%
6,CC(C)n1cnnc1SCC(=O)Nc1ccc(Br)cc1F,-3.86%
7,C/C(=C\C(=O)c1ccccc1)Nc1ccc2c(c1)OCO2,-1.02%
8,CCOC(=O)c1cnc(SC)nc1Oc1cccc(NS(=O)(=O)c2ccccc2)c1,12.5%
9,COc1ccc(-c2nc(C)c(C(C)=O)n2O)cc1[N+](=O)[O-],39.5%
10,O=C(COn1nnc2ccc(C(F)(F)F)cc21)Nc1c(Cl)cccc1Cl,-14.4%
11,FC(F)(F)c1ccnc(NCc2ccco2)n1,5.81%
12,O=C(CN1C(=O)S/C(=C\C=C\c2ccccc2)C1=O)Nc1ccc(O)cc1,9.74%
13,O=C(CN1C(=O)S/C(=C\C=C\c2ccccc2)C1=O)Nc1ccc(C(=O)O)cc1,15.3%
14,Cc1ccc(C)c2nc(SCC(=O)N3CCCc4ccccc43)c(C#N)cc12,-4.2%
15,CC(=O)NCC(=O)N1CCCC(C(=O)c2ccc(-c3ccccc3)c(F)c2)C1 (centres undefined),-3.83%
16,Cc1cc(Nc2ccc([N+](=O)[O-])cc2)nc2ccccc12,13.7%
17,CC(C)(C)c1ccc(Oc2ccc(NC(=O)C3CC=CCC3C(=O)O)cc2)cc1 (centres undefined),3.52%
18,CC1=C(C)CC(C(=O)Nc2ccc(C(N)=O)cc2)C(C(=O)O)C1 (centres undefined),20.2%
19,CCOc1ccc(NC(=O)C2CC(=O)OC2c2ccccc2)cc1 (centres undefined),-1.92%
20,CC(C)OC(=O)C1CC=CCC1C(=O)Nc1ccc(Cl)cc1 (centres undefined),2.15%
21,CCOc1ccc(NS(=O)(=O)c2ccc(NC(=O)[C@@H]3CCCC[C@@H]3C(=O)O)cc2)cc1,42.4%
22,CCOc1ccc(NC(=O)C2C3CC/C=C\CCC32)cc1 (centres undefined),4.68%

# From PubChem BioAssay AID1619 (SRMLSC, 2009)
